S1P3 antagonist – S1P3 (human) receptor antagonism. Q99500. CHO S1P3 NFAT-BLA reporter, FRET fluorescence, antagonist mode. inhibition, % at 4.98 µM. hit rate 0.27% among 170,000;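 active = inhibition above the plate cutoff, the mean inhibition of test wells on that plate plus 3 SD, cut at about 28% in these data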;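 also: cells challenged with S1P at its EC80 of 0.8 µM; blue over green emission ratio from cleaved BLA substrate after 4 h stimulation; 0% = S1P-stimulated wells and 100% = unstimulated DMSO-only wells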
Target sequence (Q99500 whole entry, looked up): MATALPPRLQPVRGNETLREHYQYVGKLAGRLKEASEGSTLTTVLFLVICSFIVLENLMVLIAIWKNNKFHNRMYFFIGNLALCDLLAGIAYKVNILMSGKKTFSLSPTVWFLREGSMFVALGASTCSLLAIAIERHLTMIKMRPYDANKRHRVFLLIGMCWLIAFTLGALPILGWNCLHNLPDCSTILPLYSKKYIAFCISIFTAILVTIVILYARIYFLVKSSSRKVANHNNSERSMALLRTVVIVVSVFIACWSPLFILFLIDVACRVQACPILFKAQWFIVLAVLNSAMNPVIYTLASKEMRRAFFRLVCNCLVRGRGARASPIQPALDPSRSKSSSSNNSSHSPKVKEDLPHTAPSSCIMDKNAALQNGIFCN
HSF1 inhib – HSF1 inhibition; NIH3T3-HGL HSE-luciferase, MG132-induced, luminescence 8 h; active compounds read low; activity change, negative = inhibition, % at 7.5 µM (by protocol); hit rate 0.77% among 300,000; AID 2098;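 active = more than half of replicate wells show activity change below -50%, luminescence cut by over half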;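 also: luciferase reports HSF-1 transcriptional activity via heat shock element; 0% = median of DMSO wells and -100% = zero luminescence signal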
HSF1 activator – increases HSF-1 driven luciferase reporter signal; activation, % at 9 µM; NIH3T3-HGL HSF-1 luciferase reporter, MG132, 8 h; 100% = twice DMSO control signal; hit rate 1.7% among 300,000; AID 504408;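 active = mean replicate activation of at least 50% with a set share of replicates each reaching 50%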;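 also: 0% = median of the neutral control wells and 100% = twice that signal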
S1P4 ag – agonists of human S1P4 receptor; S1P4-expressing cell line, agonist reporter assay; activation, % at 4.98 µM; AID 1509; hit rate 0.35% among 220,000; O95977; in the data active = activation above about 11%;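 also: 0% = DMSO vehicle and 100% = reference agonist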
Hsp70 act – Hsp70 transcriptional activation, primary screen; HeLa Hsp70 promoter luciferase reporter, luminescence; scaled: vehicle 0, proteasome-inhibitor control 100%; activation, % at 10 µM; hit rate 0.04% among 200,000;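 active = activation above the mean across all tested compounds plus 3 SD, cutoff set per campaign, cut at about 5.5% in these data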;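 also: 100% = MG132 at 30 µM as the positive control and 0% = DMSO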
S1P4 antag – blocks the human S1P4 receptor; S1P4-expressing cells, antagonist mode, reporter read-out; inhibition, % at 4.98 µM; hit rate 0.26% among 220,000; AID 1510; in the data active = inhibition above about 29%;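 also: 0% = wells stimulated with agonist and 100% = vehicle wells without agonist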
Starred values were filed as active, the others as inactive; nt = no result shown. Compounds with a hit are over-represented: about 2.9% of the library has one in this group of screens.

SMILES	S1P3 antagonist	HSF1 inhib	HSF1 activator	S1P4 ag	Hsp70 act	S1P4 antag
CCOC(=O)c1ccc(NC(=O)CSc2nc(=O)n3cccc(C)c3n2)cc1	nt	-3	4	nt	nt	nt
O=C(CCn1c(=S)oc2ccccc21)N1CCCCC1	-3	4	54*	3	0	-12
CSc1ccc(/C=C/C(=O)c2ccc(O)cc2)cc1	-2	58	60*	2	0	3
COc1ccc(-c2cn[nH]c2-c2ccc(OCc3ccc([N+](=O)[O-])cc3)cc2O)cc1OC	15	30	57*	0	nt	2
NS(=O)(=O)c1c(Sc2ccccc2C(=O)O)ccc2ccccc12	nt	-19	-23	nt	nt	nt
O=C(COC(=O)CCc1nc2ccccc2c(=O)[nH]1)Nc1c(Cl)cccc1C(F)(F)F	nt	-70*	-77	nt	nt	nt
O=C1CC(c2ccccc2)CC(O)=C1C=Nc1ccccc1 (stereo unspecified)	-1	68	119*	-3	0	16
COc1ccccc1C(=O)NCCC(=O)N1CCN(C(C)=O)CC1	nt	-1	2	nt	nt	nt
Cc1ccc(-c2nnn(CC(=O)Nc3ccccc3-c3ccccc3)n2)c(-n2cnnn2)c1	23	8	23	-1	0	5
CC(C)(C)Nc1nc2cc([N+](=O)[O-])ccc2o1	-4	4	7	0	nt	-6
CC#CC[N+](C)(C)CCCCCCCCCCCC	-9	36	89*	0	0	-8
Cc1ccc(C(c2nnnn2C(C)(C)C)N(Cc2ccco2)Cc2cccs2)cc1 (stereo unspecified)	90*	-20	-19	1	0	-14
COC(=O)c1ccc2nc(NC(=O)C3CCCCC3)sc2c1	7	-8	5	1	0	4
O=C(NCc1ccccc1)c1nc(S(=O)(=O)Cc2ccccc2)ncc1Cl	nt	174	147*	nt	nt	nt
Cc1ccc(O)c(-c2cc(-c3cccc(Br)c3)n[nH]2)c1	1	44	67*	0	0	5
CCN(Cc1ccncc1)C(=O)c1cc(Br)cc(Br)c1O	12	11	51*	4	0	-3
COc1cccc(CN2CCNC(=O)C2CC(=O)NC2CCCC2)c1OC (stereo unspecified)	nt	2	-3	nt	nt	nt
CCC1CCCCN1C(=O)c1cc(COc2ccc3ncccc3c2)on1 (stereo unspecified)	25	-4	-15	4	0	9
CC(=O)Nc1cccc(-c2nc3ccccc3c(=O)o2)c1	84*	-10	4	0	0	-16
NNC(=O)c1ccc([N+](=O)[O-])c(CS(=O)(=O)c2ccc(Cl)cc2)c1	nt	28	57*	-1	0	-28
CN1CCN(S(=O)(=O)c2cccc(C(=O)Oc3ccccc3Cl)c2)CC1	nt	-3	1	nt	nt	nt
O=C1CC(c2ccccc2)CC(O)=C1C=Nc1ccccc1O (stereo unspecified)	9	-3	36	0	0	4
O=C(Nc1cccn2ncnc12)C(F)(F)F	-8	19	63*	-1	0	-17
NC(=O)c1sc2nc(-c3cccnc3)ccc2c1N	-6	-1	0	0	nt	4
COC(=O)c1sc(-c2ccc(Cl)cc2)cc1NC(=O)/C=C/C(=O)O	-12	42	66*	1	nt	12
SMILES	S1P3 antagonist	HSF1 inhib	HSF1 activator	S1P4 ag	Hsp70 act	S1P4 antag
OC(COc1ccc(Br)cc1)CN1CCC(Cc2ccccc2)CC1 (stereo unspecified)	nt	1	17	nt	nt	nt
CCOCCCNC(=O)/C(C#N)=C/c1ccccc1F	4	-11	-22	2	0	-25
COC(=O)C(Cc1ccccc1)NC(=O)CNC(=O)c1sc2ccccc2c1Cl (stereo unspecified)	nt	-53*	-63	nt	nt	nt
N#CCSc1ccc(-c2nc3ccccc3[nH]2)cn1	0	22	49	1	0	2
O=[N+]([O-])c1c(Nc2ccccn2)cc(Cl)c2nonc12	28	98	163*	1	nt	-1
O=C(O)c1ccc(N/N=C/c2ccc(C(F)(F)F)cc2)cc1	-7	-66*	-68	1	0	-1
CN(Cc1cccs1)C(=O)COc1cccc2c1OC(C)(C)C2	nt	-5	-5	nt	nt	nt
O=C(N/N=C1\CC(c2ccccc2)Oc2ccccc21)c1ccc(O)cc1 (stereo unspecified)	nt	35	71*	nt	nt	nt
COc1cc2c(cc1NC(=O)COC(=O)[C@@H](NS(=O)(=O)c1ccccc1)C(C)C)oc1ccccc12	-1	32	90*	0	0	-16
Cc1csc(NC(=O)Cc2coc3cc(C)c(C(C)C)cc23)n1	nt	1	28	3	0	-10
O=C(COc1ccccc1Br)Nc1ccc2c(c1)OCCCO2	nt	26	57*	nt	nt	nt
COC(=O)c1cc(S(=O)(=O)NCC2CCN(CCc3cccs3)CC2)c[nH]1	nt	-7	5	nt	nt	nt
Fc1ccc(NCc2nnc(SCc3ccccc3)o2)cc1	4	2	8	1	0	-12
O=C1CC(N2CCC(c3nc4ccccc4[nH]3)CC2)C(=O)N1c1ccccc1F (stereo unspecified)	-8	124	177*	1	1	5
c1ccc2c(Nc3nc(-c4ccncc4)nc4ccccc34)cccc2c1	1	-87*	-90	0	nt	18
COc1ccc(S(=O)(=O)N2CCN(Cc3ccco3)CC2)cc1	nt	0	-13	nt	nt	nt
COc1ccc(N2CCN(S(=O)(=O)CCNC(=O)c3cccs3)CC2)cc1	nt	-8	5	nt	nt	nt
CS(=O)(=O)N(CC(=O)NCc1ccccc1)C1CCCCC1	nt	-77*	-83	2	0	-4
Cc1cc(C)nc(Nc2cccc(C(F)(F)F)c2)n1	nt	-1	-2	nt	nt	nt
CCN(CC)CCNc1nc2nonc2nc1NCCN(CC)CC	10	-1	-14	1	nt	-1
CCOC(=O)COc1ccc(/C=C2/SC(=Nc3ccccc3)N(Cc3cccnc3)C2=O)cc1OC	nt	28	64*	0	0	-18
NC(=O)c1sc2nccc(Nc3ccccc3)c2c1N	72*	-20	-22	0	0	-6
Nc1c(Nc2ccccc2)c2ccccc2oc1=O	9	82	88*	-5	0	-1
CS(=O)(=O)N1CCN(c2ccc(NC(=O)c3ccccc3)cc2)CC1	-11	5	3	-1	0	-4
CCn1cc([N+](=O)[O-])c(C(=O)Nc2nc(-c3ccc(C)cc3)c(C)s2)n1	nt	21	3	-2	0	-6
CC(=O)c1cccc(N2C(=NC(=O)C3CC3)SC3CS(=O)(=O)CC32)c1 (stereo unspecified)	nt	-1	0	nt	nt	nt
CCOc1cc(/C=C2\SC(=Nc3ccccc3)N(c3ccccc3)C2=O)ccc1OCC(=O)O	-22	6	26	1	0	-11
CCC(C)c1ccccc1NC(=O)c1cccnc1 (stereo unspecified)	nt	7	-5	3	0	-12
